Laboratory results as given in PubChem BioAssay.
Activity calls are given as the source filed them. Unless noted, the rule behind the calls is not given here.

Legend:
[1] = anti-His antibody binders, primary screen, artefact control for SMM control protein annotation, biochemical, small-molecule microarray, 635 nm fluorescence (AID 1128); details: anti-His Alexa647 antibody binding, higher = more signal;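 note: score merges feature fluorescence with signal-to-noise for each printed compound spot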
[2] = tested on: Human papillomavirus type 1a E7 protein (residues 1-88); experiment: HPV1a E7 small-molecule binders, primary screen, biochemical, small-molecule microarray, residues 1-88, 635 nm (AID 1129); details: small-molecule microarray binding, fluorescence 635 nm; higher = more signal
[3] = target: Focal adhesion kinase 1 (Homo sapiens) (UniProt Q05397); experiment: small-molecule microarray binders of FAK, primary screen, biochemical, 635/667 nm fluorescence, BSA, DTT (AID 1130); details: PTK2 binding, 635 nm fluorescence, higher = more signal;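 note: composite of spot emission at 667 nm and signal to noise over triplicate slides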
[4] = tested on: Fibrinogen (Alexa647-labelled); experiment: fibrinogen binders on compound microarrays, profiling panel, artefact control for SMM control-protein annotation, biochemical, small-molecule microarray, 635/667 nm fluorescence (AID 1131); details: fibrinogen-A647 binding fluorescence, higher = more signal;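 note: z-score merges 667 nm fluorescence with per-spot signal-to-noise over triplicate slides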
[5] = target: Follistatin (Homo sapiens) (UniProt P19883); experiment: follistatin binders on small-molecule microarrays, primary screen, biochemical, small-molecule microarray, 635/667 nm fluorescence (AID 1132); details: FST binding, 635 nm fluorescence, higher = more signal
[6] = target: Fibroblast growth factor 2 (Homo sapiens) (UniProt P09038); experiment: FGF2 binders on small-molecule microarrays, primary screen, biochemical, small-molecule microarray, 635/667 nm fluorescence (AID 1133); details: small-molecule microarray binding, FGF2, fluorescence 635/667; higher = more signal
[7] = mitochondrial membrane potential change in A549 cells, profiling panel, cell-based, JC-1 fluorescence, basal, 24 h, 100 nL (AID 1138); details: higher = more signal;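 note: A549 lung adenocarcinoma cells under basal conditions with no added stimulus; test concentration not given here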
Lefty1 = Lefty1 binders on small-molecule microarrays, primary screen, biochemical, small-molecule microarray, 635/667 nm fluorescence (AID 1139); details: small-molecule microarray binding, fluorescence 635/667; higher = more signal
[8] = tested on: wheat germ agglutinin (Triticum aestivum), Alexa647-labelled; experiment: wheat germ agglutinin binders on compound microarrays, profiling panel, artefact control for SMM control-protein annotation, biochemical, small-molecule microarray, 635/667 nm fluorescence (AID 1140); details: WGA-A647 binding, 635 nm fluorescence, higher = more signal;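 note: score merges 667 nm feature emission with signal to noise over triplicate slides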
[9] = target: Luciferin 4-monooxygenase (Photinus pyralis) (UniProt P08659); experiment: firefly luciferase enzyme inhibitors, primary screen, biochemical, luminescence, purified enzyme, 2006 set (AID 1141); details: SteadyGlo luminescence, 30 min, higher = more signal, called active from +8 up or from −8 down;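 note: cell-free assay with purified firefly luciferase at 100 ng per well in PBS; test concentration not given here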
[10] = tested on: Wnt5a (protein binding on small-molecule microarray); experiment: Wnt5a binders on small-molecule microarray, primary screen, biophysical, 635/667 nm fluorescence (AID 1142); details: 635 nm fluorescence, higher = more signal;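 note: fluorescence read at 667 nm with signal to noise per printed feature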
[11] = cell viability in Huh7 cells, primary screen, cytotoxicity control for HCV replication inhibitor project, CellTiter-Glo luminescence, basal, 48 h (AID 1143); details: Huh7 HCV replicon, higher = more signal, called active from +8 up or from −8 down;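 note: Huh7 hepatoma cells carrying a hepatitis C replication reporter with no stimulus; test concentration not given here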
[12] = P. aeruginosa biofilm formation inhibitors, primary screen, PAO1 strain, BacTiter-Glo luminescence, LB-PBS (AID 1144); details: 12 h, higher = more signal
[13] = CREB reporter modulators without forskolin, primary screen, cell-based, PC12, CRE-LacZ reporter, unstimulated (AID 1145); details: no forskolin, luminescence, 4.5 h, higher = more signal, called active from +8 up or from −8 down
[14] = CREB reporter modulators under forskolin, primary screen, cell-based, PC12, CRE-LacZ reporter, forskolin-stimulated (AID 1146); details: luminescence, 4.5 h, higher = more signal, called active from +8 up or from −8 down;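 note: PC12 cells with 6xCRE LacZ reporter stimulated by forskolin 10 µM; beta-galactosidase reporter signal reflecting CREB driven transcription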
[15] = target: Streptavidin (Streptomyces avidinii) (UniProt P22629); experiment: streptavidin binders on small-molecule microarray, primary screen, artefact control for SMM compound annotation, biophysical, 635/667 nm fluorescence (AID 1147); details: streptavidin binding, higher = more signal;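 note: signal reflects streptavidin binding to arrayed compounds as a control protein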
[16] = small-molecule binders of probe aInhba, primary screen, biochemical, small-molecule microarray, 635/667 nm fluorescence (AID 1148); details: higher = more signal;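 note: score merges 667nm spot fluorescence with signal-to-noise for antibody binding to printed compounds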
Torsin-1A (Homo sapiens) [17] = target: Torsin-1A (Homo sapiens) (UniProt O14656); experiment: torsin A binders from cell lysate, primary screen, small-molecule microarray, wild-type, 635/667 nm (AID 1149); details: COS7 hTOR1A-WT lysate, 635 nm fluorescence, higher = more signal
Torsin-1A (Homo sapiens) [18] = target: Torsin-1A (Homo sapiens) (UniProt O14656); experiment: small-molecule binders of mutant TOR1A in lysate, primary screen, cell lysate, small-molecule microarray, COS7 lysate, 635/667 nm fluorescence (AID 1150); details: COS7 hTOR1A mutant lysate, 635 nm fluorescence, higher = more signal;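 note: score pools 667 nm emission and signal to noise measuring lysate protein binding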
[19] = tested on: Sonic hedgehog protein (Shh); experiment: small-molecule binders of Shh protein, primary screen, biochemical, small-molecule microarray, 635/667 nm fluorescence (AID 1151); details: small-molecule microarray binding, 635 nm fluorescence; higher = more signal;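 note: Shh protein binding to compounds spotted on small-molecule microarray slides; score combines spot fluorescence intensity with signal-to-noise across triplicate slides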

Sequence of Follistatin (Homo sapiens) (P19883 whole entry, looked up): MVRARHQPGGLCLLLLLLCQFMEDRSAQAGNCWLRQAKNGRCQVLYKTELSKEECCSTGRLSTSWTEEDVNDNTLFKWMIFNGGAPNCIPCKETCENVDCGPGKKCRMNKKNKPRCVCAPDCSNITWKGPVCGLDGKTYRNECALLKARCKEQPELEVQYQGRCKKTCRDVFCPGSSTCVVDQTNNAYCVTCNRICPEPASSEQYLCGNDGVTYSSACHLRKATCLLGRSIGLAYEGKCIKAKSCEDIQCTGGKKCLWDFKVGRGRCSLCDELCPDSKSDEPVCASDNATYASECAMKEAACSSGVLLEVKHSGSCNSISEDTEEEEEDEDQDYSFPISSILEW
Sequence of Luciferin 4-monooxygenase (Photinus pyralis) (P08659 whole entry, looked up): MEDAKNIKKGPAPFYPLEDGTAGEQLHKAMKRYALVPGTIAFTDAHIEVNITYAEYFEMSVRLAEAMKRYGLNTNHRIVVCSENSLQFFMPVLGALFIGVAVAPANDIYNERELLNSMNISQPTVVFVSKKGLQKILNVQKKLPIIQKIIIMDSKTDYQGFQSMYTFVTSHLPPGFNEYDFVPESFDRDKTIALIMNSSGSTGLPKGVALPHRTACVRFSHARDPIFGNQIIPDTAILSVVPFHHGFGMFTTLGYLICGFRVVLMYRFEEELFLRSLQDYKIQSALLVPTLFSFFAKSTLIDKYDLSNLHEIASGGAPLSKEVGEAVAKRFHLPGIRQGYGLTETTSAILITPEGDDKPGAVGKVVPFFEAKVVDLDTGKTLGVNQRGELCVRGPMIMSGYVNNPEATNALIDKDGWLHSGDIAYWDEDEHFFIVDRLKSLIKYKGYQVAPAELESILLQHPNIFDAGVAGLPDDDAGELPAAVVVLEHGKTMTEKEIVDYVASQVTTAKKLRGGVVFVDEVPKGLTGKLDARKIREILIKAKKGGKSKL
Sequence of Focal adhesion kinase 1 (Homo sapiens) (Q05397 whole entry, looked up): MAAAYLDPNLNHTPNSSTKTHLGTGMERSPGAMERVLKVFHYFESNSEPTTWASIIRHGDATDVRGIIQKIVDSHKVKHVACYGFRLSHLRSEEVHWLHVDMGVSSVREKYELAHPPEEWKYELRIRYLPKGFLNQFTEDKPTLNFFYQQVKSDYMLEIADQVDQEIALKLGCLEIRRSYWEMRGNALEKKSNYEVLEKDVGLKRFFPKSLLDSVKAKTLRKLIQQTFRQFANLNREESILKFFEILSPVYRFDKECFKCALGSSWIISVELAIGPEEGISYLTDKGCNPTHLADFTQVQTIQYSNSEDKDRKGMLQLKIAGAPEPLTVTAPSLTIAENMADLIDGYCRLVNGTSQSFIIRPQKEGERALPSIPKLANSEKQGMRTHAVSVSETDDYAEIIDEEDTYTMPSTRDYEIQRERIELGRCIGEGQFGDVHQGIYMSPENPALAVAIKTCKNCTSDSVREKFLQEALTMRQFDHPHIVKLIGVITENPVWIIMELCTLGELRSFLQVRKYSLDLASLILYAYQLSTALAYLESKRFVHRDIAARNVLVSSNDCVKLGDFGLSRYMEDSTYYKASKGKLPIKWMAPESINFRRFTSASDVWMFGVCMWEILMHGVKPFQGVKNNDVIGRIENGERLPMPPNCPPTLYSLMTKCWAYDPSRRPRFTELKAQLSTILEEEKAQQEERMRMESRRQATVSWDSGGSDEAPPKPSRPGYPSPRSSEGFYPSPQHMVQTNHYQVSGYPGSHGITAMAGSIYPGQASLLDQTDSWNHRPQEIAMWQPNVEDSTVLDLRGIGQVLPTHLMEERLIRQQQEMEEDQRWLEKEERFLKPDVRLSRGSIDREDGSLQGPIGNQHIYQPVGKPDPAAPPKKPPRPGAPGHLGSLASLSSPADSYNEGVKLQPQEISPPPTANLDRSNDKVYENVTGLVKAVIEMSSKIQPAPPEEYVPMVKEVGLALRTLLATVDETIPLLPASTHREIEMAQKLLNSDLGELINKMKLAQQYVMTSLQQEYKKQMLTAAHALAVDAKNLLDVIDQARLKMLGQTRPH
Sequence of Streptavidin (Streptomyces avidinii) (P22629 whole entry, looked up): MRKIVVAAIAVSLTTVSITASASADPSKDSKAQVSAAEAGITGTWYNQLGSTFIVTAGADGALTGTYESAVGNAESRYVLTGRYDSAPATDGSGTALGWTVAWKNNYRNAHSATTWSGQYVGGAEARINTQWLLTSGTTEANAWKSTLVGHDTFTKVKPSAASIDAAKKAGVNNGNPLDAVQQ
Sequence of Torsin-1A (Homo sapiens) (O14656 whole entry, looked up): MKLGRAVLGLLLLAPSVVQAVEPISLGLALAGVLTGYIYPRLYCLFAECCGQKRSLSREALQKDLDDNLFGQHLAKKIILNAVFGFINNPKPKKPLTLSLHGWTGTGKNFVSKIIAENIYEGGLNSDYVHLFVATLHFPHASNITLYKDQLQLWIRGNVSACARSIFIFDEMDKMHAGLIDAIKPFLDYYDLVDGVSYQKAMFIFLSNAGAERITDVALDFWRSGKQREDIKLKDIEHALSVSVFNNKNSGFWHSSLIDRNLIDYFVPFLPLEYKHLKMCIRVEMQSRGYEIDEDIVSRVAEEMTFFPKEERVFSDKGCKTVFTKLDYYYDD
Sequence of Fibroblast growth factor 2 (Homo sapiens) (P09038 whole entry, looked up): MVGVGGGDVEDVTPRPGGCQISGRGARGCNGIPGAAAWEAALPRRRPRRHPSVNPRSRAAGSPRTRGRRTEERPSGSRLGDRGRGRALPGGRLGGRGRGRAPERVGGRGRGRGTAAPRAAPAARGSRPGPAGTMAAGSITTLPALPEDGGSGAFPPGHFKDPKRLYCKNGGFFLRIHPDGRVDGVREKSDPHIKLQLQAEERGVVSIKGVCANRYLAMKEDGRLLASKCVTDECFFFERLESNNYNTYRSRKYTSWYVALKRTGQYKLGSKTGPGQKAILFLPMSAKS

`C=CCNC(=O)[C@H]1[C@@H]2C(=O)O[C@@H](c3ccccc3)[C@@H](c3ccccc3)N2[C@@H](c2ccc(OCCO)cc2)[C@]12C(=O)Nc1ccc(C#CC3=CCCCC3)cc12` showed a composite z-score [1] of 0.354, a composite z-score [2] of 1.09 and a composite z-score [3] of -0.544. For the same compound, the composite z-score [4] was 0.957, the composite z-score [5] was 1.26 and the composite z-score [6] was 0.553. The z-score [7] was -0.801, the composite z-score (Lefty1) was 0.937 and the composite z-score [8] was 0.494. For the same compound, the z-score [9] was 0.098 (inactive), the composite z-score [10] was 0.722 and the z-score [11] was -4.45 (inactive). The z-score [12] was 0.334 (inactive), the z-score [13] was 0.775 (inactive) and the z-score [14] was -0.267 (inactive). It also gave a composite z-score [15] of 0.376, a composite z-score [16] of -0.0136 and a composite z-score (Torsin-1A (Homo sapiens) [17]) of 0.127. It also gave a composite z-score (Torsin-1A (Homo sapiens) [18]) of 0.578 and a composite z-score [19] of 1.54.
`C=CCOC(=O)[C@@H]1[C@H]2C(=O)O[C@H](c3ccccc3)[C@H](c3ccccc3)N2[C@H](c2ccc(OCCOC(=O)[C@@H]3C[C@@H]4C(=O)N[C@@H](CCCC[N+](C)(C)C)C(=O)N4[C@@H]3c3cccc(OCCO)c3)cc2)[C@@]12C(=O)Nc1ccc(I)cc12` gave a composite z-score [1] of 1.13, a composite z-score [2] of 1.17 and a composite z-score [3] of 1.15. For the same compound, the composite z-score [4] was 0.531, the composite z-score [5] was 1.41 and the composite z-score [6] was 1.79. The z-score [7] was -1.2, the composite z-score (Lefty1) was 1.64 and the composite z-score [8] was 0.347. For the same compound, the z-score [9] was -1.82 (inactive), the composite z-score [10] was 0.596 and the z-score [11] was -2.13 (inactive). The z-score [12] was -1.22 (inactive), the z-score [13] was 0.0084 (inactive) and the z-score [14] was 1.83 (inactive). For the same compound, the composite z-score [15] was 0.337, the composite z-score [16] was -0.122 and the composite z-score (Torsin-1A (Homo sapiens) [17]) was 0.993. The composite z-score (Torsin-1A (Homo sapiens) [18]) was 1.15 and the composite z-score [19] was 1.99.
With `CCCC=C(CCC)[C@@H](NS(=O)(=O)c1cccs1)c1ccc(C(=O)OC)cc1` the composite z-score [1] was 1.16, the composite z-score [2] was 1.17 and the composite z-score [3] was 0.496. It also gave a composite z-score [4] of 1.02, a composite z-score [5] of 0.825 and a composite z-score [6] of -0.186. The z-score [7] was -2.96, the composite z-score (Lefty1) was -0.3 and the composite z-score [8] was 1.17. For the same compound, the z-score [9] was 0.917 (inactive), the composite z-score [10] was 0.247 and the z-score [11] was -3.88 (inactive). For the same compound, the z-score [12] was 0.276 (inactive), the z-score [13] was 0.201 (inactive) and the z-score [14] was 0.91 (inactive). For the same compound, the composite z-score [15] was 1.37, the composite z-score [16] was 0.16 and the composite z-score (Torsin-1A (Homo sapiens) [17]) was -0.0907. The composite z-score (Torsin-1A (Homo sapiens) [18]) was 0.647 and the composite z-score [19] was -0.168.
For `CCCCCCC#C[Si](O[C@H](c1ccccc1)c1cn([C@H](CO)Cc2ccccc2)nn1)(C(C)C)C(C)C`, the composite z-score [1] was 0.355, the composite z-score [2] was -0.116 and the composite z-score [3] was -0.074. For the same compound, the composite z-score [4] was -1.29, the composite z-score [5] was -0.193 and the composite z-score [6] was -0.489. The z-score [7] was -0.319, the composite z-score (Lefty1) was 0.65 and the composite z-score [8] was 0.207. For the same compound, the z-score [9] was 0.751 (inactive), the composite z-score [10] was -0.193 and the z-score [11] was -0.866 (inactive). For the same compound, the z-score [12] was -0.235 (inactive), the z-score [13] was -0.215 (inactive) and the z-score [14] was -0.0183 (inactive). For the same compound, the composite z-score [15] was -0.463, the composite z-score [16] was -0.128 and the composite z-score (Torsin-1A (Homo sapiens) [17]) was -1.01. It also gave a composite z-score (Torsin-1A (Homo sapiens) [18]) of 0.211 and a composite z-score [19] of 0.537.
In the case of `O=C(NCc1ccccc1)[C@@H]1c2ccccc2C(=O)N(CC23CC4CC(CC(C4)C2)C3)[C@H]1c1ccc(CO)cc1`, the composite z-score [1] is reported as 0.153, the composite z-score [2] is reported as 1.19 and the composite z-score [3] is reported as 0.0304. The composite z-score [4] was 0.937, the composite z-score [5] was 1.17 and the composite z-score [6] was 1.43. It also gave a z-score [7] of 0.705, a composite z-score (Lefty1) of 0.884 and a composite z-score [8] of 0.31. The z-score [9] was -0.715 (inactive), the composite z-score [10] was 0.237 and the z-score [11] was -2 (inactive). For the same compound, the z-score [12] was 0.196 (inactive), the z-score [13] was -0.439 (inactive) and the z-score [14] was 0.707 (inactive). It also gave a composite z-score [15] of 0.467, a composite z-score [16] of -0.377 and a composite z-score (Torsin-1A (Homo sapiens) [17]) of 0.239. It also gave a composite z-score (Torsin-1A (Homo sapiens) [18]) of 0.654 and a composite z-score [19] of 1.83.
